# Results filed as inconclusive are left out. Active and inactive are the calls of the source. Unless noted, calls follow the shape of the dose curve; as a rule, active = well fitted curve in the direction sought with a large enough effect; inconclusive = small, poorly fitted or top-dose-only effect, or another doubt; inactive = no such curve, though single readings can be large; an effect the other way counts as inactive or inconclusive.
# Experiments:
# [1] = P-glycoprotein substrates identified in KB-3-1 adenocarcinoma cell line, qHTS therapeutic library screen (AID 1346986); also: nearly all actives have a fitted effect of over 60% in size
# How it was run: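 In 1536-well format, 500 cells/well received pinned compound titrations and were incubated 72 h, 5% CO2. Viability was read by CellTiter-Glo; cytotoxic if AC50 < 10 uM and efficacy >50%.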
# [2] = system: NIH3T3; experiment: qHTS assay to identify novel small-molecules to repurpose for Merkel cell carcinoma treatment (AID 1296009); conditions: MCC and control cell lines, CellTiter-Glo viability, 72 h; at 44.8 µM (top of the series) unless noted; also: nearly all actives have a fitted effect of over 60% in size
# How it was run: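 Dose-response viability screen; 72 hr exposure at 37 degree celsius; CellTiter-Glo added, 10 min room temperature, luminescence read; RLUs scaled between no-cell and DMSO wells.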
# [3] = system: Zika virus NS2B-NS3 protease (linked construct); experiment: Confirmatory screen NINDS AMC qHTS for Zika virus inhibitors (AID 1347152); also: potency is read from the fitted curve at half-maximal effect; nearly all actives have a fitted effect of over 70% in size
# How it was run: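 Linked NS2B-NS3 protease, 1 nM, in 10 mM Tris-HCl pH 8.0, 0.01% Tween 20; compounds preincubated 15 min at room temperature. Nle-KRR-AMC 10 microM (Km 18.3 µM); 15-min fluorescence change (340/450 nm) fitted to 4-parameter Hill.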
# [4] = HepG2 cells viability qHTS for Zika virus inhibitors (AID 1347168); also: potency is read from the fitted curve at half-maximal effect
# How it was run: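 qHTS titration; 24-48 h compound exposure, 37 degrees C/5% CO2; DMEM, 4% FBS; CellTiter Glo ATP luminescence.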
# [5] = qHTS to identify inhibitors of the type 1 interferon - major histocompatibility complex class I in skeletal muscle: primary screen against the NCATS Mechanism Interrogation Plate v5.0 (MIPE) Libary (AID 1347411); also: nearly all actives have a fitted effect of over 65% in size; also: potency is read from the fitted curve at half-maximal effect;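 as to activity change, negative = inhibition: plate controls were vehicle for no effect and reference inhibitor for full effect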
# How it was run: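 Seed engineered human myoblasts (HLA-B HiBit) in medium without dexamethasone containing 4 ng/ml IFN-beta; after 1 hr add compound titrations (top 46 uM final). Incubate 24 hrs at 37 C, lyse 10 min with HiBiT reagent, read luminescence.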
# [6] = target: Catechol O-methyltransferase (Homo sapiens) (UniProt P21964); experiment: Confirmatory Screen for Target Class Profiling of Small Molecule Inhibitors of Methyltransferases (AID 1745852); conditions: MTase-Glo luminescence, SAH detection, recombinant enzyme; measured here: COMT max response; stronger effect = lower value; as to activity change, negative = inhibition: % is scaled to controls: 0 for no effect and ±100 for the full control effect
# Sequence of Catechol O-methyltransferase (Homo sapiens) (P21964 whole entry, looked up): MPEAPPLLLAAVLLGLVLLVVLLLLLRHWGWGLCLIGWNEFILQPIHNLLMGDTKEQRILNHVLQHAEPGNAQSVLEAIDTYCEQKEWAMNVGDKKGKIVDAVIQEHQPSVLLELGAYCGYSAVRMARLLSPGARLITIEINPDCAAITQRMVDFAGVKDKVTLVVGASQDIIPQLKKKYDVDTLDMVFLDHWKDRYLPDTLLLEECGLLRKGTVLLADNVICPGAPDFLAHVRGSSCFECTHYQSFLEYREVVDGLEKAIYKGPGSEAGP
# [7] = target: Guanidinoacetate N-methyltransferase (Homo sapiens) (UniProt Q14353); experiment: as above; conditions: activity change, negative = inhibition: at 57.3 µM (top of the series) unless noted
# [8] = target: Nicotinamide N-methyltransferase (Homo sapiens) (UniProt P40261); experiment: as above; conditions: MTase-Glo luminescence, SAH detection, recombinant enzyme; measured here: NNMT max response; stronger effect = lower value
# Sequence of Nicotinamide N-methyltransferase (Homo sapiens) (P40261 whole entry, looked up): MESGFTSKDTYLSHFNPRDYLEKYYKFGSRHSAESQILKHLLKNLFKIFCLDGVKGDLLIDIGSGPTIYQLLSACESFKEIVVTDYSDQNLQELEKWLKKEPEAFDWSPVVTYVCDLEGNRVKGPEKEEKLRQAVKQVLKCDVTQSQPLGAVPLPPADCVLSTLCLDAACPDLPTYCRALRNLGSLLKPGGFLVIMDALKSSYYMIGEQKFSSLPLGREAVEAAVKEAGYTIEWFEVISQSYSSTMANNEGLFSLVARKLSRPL
# [9] = target: Phenylethanolamine N-methyltransferase (Homo sapiens) (UniProt P11086); experiment: as above; conditions: MTase-Glo luminescence, SAH detection, recombinant enzyme; measured here: PNMT max response; stronger effect = lower value
# Sequence of Phenylethanolamine N-methyltransferase (Homo sapiens) (P11086 whole entry, looked up): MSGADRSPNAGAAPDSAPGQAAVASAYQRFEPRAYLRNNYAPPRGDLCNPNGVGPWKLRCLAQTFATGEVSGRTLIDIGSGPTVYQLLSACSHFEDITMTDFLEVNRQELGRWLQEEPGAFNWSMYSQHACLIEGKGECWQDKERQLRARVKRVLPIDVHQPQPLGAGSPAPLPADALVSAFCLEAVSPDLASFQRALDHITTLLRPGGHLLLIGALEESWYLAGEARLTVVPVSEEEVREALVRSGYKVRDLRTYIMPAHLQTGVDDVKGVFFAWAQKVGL
# [10] = target: Thyroid hormone receptor beta (Homo sapiens) (UniProt P10828); experiment: qHTS assay for small molecule agonists of thyroid hormone receptor beta signaling (AID 588545; calls by dose curve; also: potency is read from the fitted curve at half-maximal effect)
# Sequence of Thyroid hormone receptor beta (Homo sapiens) (P10828 whole entry, looked up): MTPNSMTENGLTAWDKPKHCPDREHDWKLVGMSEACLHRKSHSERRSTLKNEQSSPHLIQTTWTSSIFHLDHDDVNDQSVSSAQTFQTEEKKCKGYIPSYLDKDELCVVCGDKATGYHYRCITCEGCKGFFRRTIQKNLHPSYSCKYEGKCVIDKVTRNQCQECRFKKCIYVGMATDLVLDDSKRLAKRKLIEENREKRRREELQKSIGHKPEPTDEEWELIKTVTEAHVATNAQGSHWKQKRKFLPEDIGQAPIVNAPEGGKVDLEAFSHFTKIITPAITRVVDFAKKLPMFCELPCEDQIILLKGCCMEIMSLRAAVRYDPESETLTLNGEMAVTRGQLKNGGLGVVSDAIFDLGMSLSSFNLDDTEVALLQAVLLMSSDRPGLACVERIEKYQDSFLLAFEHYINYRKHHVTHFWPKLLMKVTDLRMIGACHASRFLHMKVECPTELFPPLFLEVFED
# How it was run: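 Agonist activity was read as beta-lactamase CCF4 fluorescence (405 ex, 460/530 em), scaled between DMSO (0%) and 10 nM T3 (100%), then Hill-fitted for EC50 and efficacy. HEK 293 TR-UAS-bla cells in 2% charcoal/dextran FBS medium were exposed 18 h at 37 C.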
# [11] = qHTS assay for small molecule activators of the nuclear factor-kappa B (NF-kB) signaling pathway (AID 651749; active = well fitted activation curve with a large enough effect in the signal ratio; the % refers to the signal ratio; also: potency is read from the fitted curve at half-maximal effect); conditions: NF-kB-bla ME-180 cells, beta-lactamase FRET ratio, 16 h; activation: stronger effect = higher value
# How it was run: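 In this qHTS format, compounds acting as activators increase NF-kB-driven beta-lactamase in ME-180 cells, measured as disrupted FRET after 16 hr exposure at 37C and 5% CO2.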
# [12] = target: Peroxisome proliferator-activated receptor alpha (Homo sapiens) (UniProt Q07869); experiment: qHTS assay for small molecule agonists of the peroxisome proliferator-activated receptor alpha (PPARalpha) signaling pathway (AID 651778); conditions: PathHunter PPARalpha complementation, chemiluminescence, 6 h; stronger effect = higher value; also: % of control where 0% means no effect
# Sequence of Peroxisome proliferator-activated receptor alpha (Homo sapiens) (Q07869 whole entry, looked up, the tested form may be a part): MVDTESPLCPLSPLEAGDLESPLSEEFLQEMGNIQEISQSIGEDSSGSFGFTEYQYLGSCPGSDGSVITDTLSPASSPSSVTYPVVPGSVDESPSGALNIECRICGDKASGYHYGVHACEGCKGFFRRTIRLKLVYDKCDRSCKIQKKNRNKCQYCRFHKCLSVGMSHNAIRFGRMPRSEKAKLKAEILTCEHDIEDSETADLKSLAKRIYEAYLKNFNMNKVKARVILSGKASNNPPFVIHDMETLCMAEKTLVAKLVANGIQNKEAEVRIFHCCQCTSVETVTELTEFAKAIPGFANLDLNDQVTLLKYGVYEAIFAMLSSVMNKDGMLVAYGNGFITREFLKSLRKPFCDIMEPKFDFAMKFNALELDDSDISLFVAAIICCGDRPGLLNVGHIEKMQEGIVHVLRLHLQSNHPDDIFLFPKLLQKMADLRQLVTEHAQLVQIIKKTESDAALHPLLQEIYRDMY
# How it was run: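 Enzyme-fragment complementation assay in which ligand-bound PPARalpha translocates and forms an active enzyme that generates chemiluminescence. Cells were plated overnight, exposed to compound for 6 hr at 37 C, and then given detection reagent for 60 min at room temperature.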
# [13] = qHTS assay for small molecule agonists of the antioxidant response element (ARE) signaling pathway measured by Nrf2-dependant transcriptional activity - cell viability counter screen (AID 720653; active = well fitted curve in the direction sought with a large enough effect in the repeat runs; an effect the other way counts as inactive or inconclusive; also: % is scaled to controls: 0 for no effect and ±100 for the full control effect); conditions: ARE-bla HepG2 viability, CellTiter-Glo ATP luminescence, 16 h; max response: stronger effect = lower value
# How it was run: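 ARE-bla HepG2 cells treated with compounds for 16 h at 37C; this counter screen measures viability as intracellular ATP by CellTiter-Glo luminescence after 30 min at room temperature.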
# [14] = qHTS assay for cell viability of the p53RE-bla HCT-116 cell line (AID 743292); also: % is scaled to controls: 0 for no effect and ±100 for the full control effect; nearly all actives have a fitted effect of over 55% in size
# How it was run: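 After plating at 4,000 cells per well and a 5 h rest at 37 C, HCT-116 cells carrying p53RE-bla received test chemicals in DMSO. Sixteen hours later at 37 C, CellTiter-Glo was added and luminescence recorded following 30 min at room temperature.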
# [15] = target: Nuclear receptor subfamily 1 group I member 2 (Rattus norvegicus) (UniProt Q9R1A7); experiment: qHTS assay for small molecule activators of the rat pregnane X receptor (rPXR) signaling pathway (AID 651751; call rule not given here; also: 0% is about no effect); conditions: rPXR reporter cells, luciferase (One-Glo), 24 h
# Sequence of Nuclear receptor subfamily 1 group I member 2 (Rattus norvegicus) (Q9R1A7 whole entry, looked up): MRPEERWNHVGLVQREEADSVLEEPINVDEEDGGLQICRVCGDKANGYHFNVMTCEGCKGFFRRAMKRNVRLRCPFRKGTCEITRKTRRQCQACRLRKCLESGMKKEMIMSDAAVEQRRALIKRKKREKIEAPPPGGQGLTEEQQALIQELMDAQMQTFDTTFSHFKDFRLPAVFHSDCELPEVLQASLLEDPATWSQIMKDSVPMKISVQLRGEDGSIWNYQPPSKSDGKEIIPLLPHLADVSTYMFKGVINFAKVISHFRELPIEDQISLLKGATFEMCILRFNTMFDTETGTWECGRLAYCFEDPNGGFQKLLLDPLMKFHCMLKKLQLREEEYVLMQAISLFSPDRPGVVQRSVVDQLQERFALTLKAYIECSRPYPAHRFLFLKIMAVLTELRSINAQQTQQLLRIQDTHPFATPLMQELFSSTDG
# [16] = qHTS assay for small molecule activators of the human pregnane X receptor (PXR) signaling pathway (AID 720659; call rule not given here; also: 0% is about no effect)
# [17] = target: Furin (Homo sapiens) (UniProt P09958); experiment: Furin counterscreen qHTS for Zika virus inhibitors (AID 1347149);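 also: purified recombinant full-length human furin enzyme at 5 nM; fluorescence gain from furin cutting a BOC-RVRR-AMC peptide substrate over 15 min; top concentration of the series differs between compounds; plate controls were no-inhibitor control for no effect and no-enzyme control for full effect; nearly all actives have a fitted effect of over 70% in size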
# Sequence of Furin (Homo sapiens) (P09958 whole entry, looked up): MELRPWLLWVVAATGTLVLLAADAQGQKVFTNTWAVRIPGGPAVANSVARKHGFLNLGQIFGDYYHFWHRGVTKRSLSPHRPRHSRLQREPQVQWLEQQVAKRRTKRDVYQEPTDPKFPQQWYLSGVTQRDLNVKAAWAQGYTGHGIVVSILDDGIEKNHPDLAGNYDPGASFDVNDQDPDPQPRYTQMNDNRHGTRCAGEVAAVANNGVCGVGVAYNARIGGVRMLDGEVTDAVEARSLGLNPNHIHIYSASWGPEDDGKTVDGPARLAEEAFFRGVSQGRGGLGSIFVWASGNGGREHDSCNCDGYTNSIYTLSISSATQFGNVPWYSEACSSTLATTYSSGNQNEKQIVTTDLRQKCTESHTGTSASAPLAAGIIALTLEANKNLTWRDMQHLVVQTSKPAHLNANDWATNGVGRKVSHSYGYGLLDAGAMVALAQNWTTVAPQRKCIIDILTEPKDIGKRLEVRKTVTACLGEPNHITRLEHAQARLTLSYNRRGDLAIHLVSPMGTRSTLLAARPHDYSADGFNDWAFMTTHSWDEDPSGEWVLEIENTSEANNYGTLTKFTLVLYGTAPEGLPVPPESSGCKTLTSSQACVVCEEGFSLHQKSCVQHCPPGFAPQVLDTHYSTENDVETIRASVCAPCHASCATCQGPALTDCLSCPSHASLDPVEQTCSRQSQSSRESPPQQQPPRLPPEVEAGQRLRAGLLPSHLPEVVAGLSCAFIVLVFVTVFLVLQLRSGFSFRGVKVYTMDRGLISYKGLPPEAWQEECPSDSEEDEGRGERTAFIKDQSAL
# How it was run: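 Counterscreen measures cleavage of 2 microM BOC-RVRR-AMC, below its ~15 microM Km, by 5 nM full-length human furin at pH 7.0 after a 15-min compound preincubation. Inhibition derives from the 15-min fluorescence increase at 37C.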
# [18] = system: Zika virus NS2B-NS3 protease (unlinked); experiment: Optimization of GU AMC qHTS for Zika virus inhibitors: Unlinked NS2B-NS3 protease assay (AID 1347151);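 also: 0% = no-inhibitor control and -100% = no-enzyme control; nearly all actives have a fitted effect of over 80% in size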
# How it was run: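 Noncovalent NS2B hydrophilic domain–NS3 protease complex (25 nM final) in 10 mM Tris-HCl pH 8.0, 0.01% Tween 20; AMC substrate, room temperature 15 min (~20% conversion); fluorescence change normalized, 4-parameter Hill fit.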
smiles,measurement,setting,value
Cc1cccc(NC(=O)c2ccc(C(F)(F)F)cc2C(=O)O)n1,Potency,[1],inactive
C[C@]12CC[C@H](O[C@@H]3O[C@H](CO)[C@@H](O)[C@H](O)[C@H]3O)CC1CC[C@@H]1C2CC[C@]2(C)[C@@H](C3=CC(=O)OC3)CC[C@]12O (stereo partly drawn),outcome,[2],inactive [at 17.4 µM]
C/C=C(\C)C(=O)O[C@@H]1[C@@H](C)[C@]2(O)C3C=C(C)C(=O)[C@@]3(O)CC(CO)=C[C@H]2C2C(C)(C)[C@@]21OC(=O)C(C)CC (stereo partly drawn),Potency,[1],inactive
same,outcome,[2],inactive [at 17.4 µM]
CC(C)=CCC[C@]1(C)C=Cc2c(O)c3c(c(CC=C(C)C)c2O1)O[C@]12C(=C[C@@H]4CC1C(C)(C)O[C@@]2(C/C=C(/C)C(=O)O)C4=O)C3=O,Potency,[3],9.87 µM (active)
same,Potency,[4],2.94 µM (active)
Cc1ccc(-n2nccn2)c(C(=O)N2CCN(c3nc4cc(Cl)ccc4o3)CCC2C)c1 (stereo not drawn),outcome,[2],inactive
C/C(=C\c1csc(C)n1)[C@@H]1C[C@@H]2O[C@@H]2CCC[C@H](C)[C@H](O)[C@@H](C)C(=O)C(C)(C)[C@@H](O)CC(=O)O1,Potency,[5],inactive
C[C@]12CC[C@H](OC3OC(CO)C(O)C(O)C3OC3OC(CO)C(O)C(O)C3O)C[C@@H]1CC[C@@H]1C2CC[C@]2(C)[C@@H](C3=CC(=O)OC3)CC[C@]12O (stereo partly drawn),outcome,[2],inactive [at 17.4 µM]
CC(C)OC(=O)c1ccnc2cc(C(OCCN3CCCCC3)c3ccccc3Cl)sc12 (stereo not drawn),activity,[6],3.41%
same,"activity change, negative = inhibition",[7],8.86%
same,activity,[8],-30.3%
same,activity,[9],-6.38%
CCOC(=O)c1ccnc2cc(C(OCCN3CCCCC3)c3ccccc3Cl)sc12 (stereo not drawn),activity,[6],-1.68%
same,"activity change, negative = inhibition",[7],9.58%
same,activity,[8],-18.4%
same,activity,[9],-4.81%
Cc1ncc(OC[C@@]2(c3cccc(F)c3)C[C@H]2C(=O)Nc2ccc(F)cn2)c(C)n1,Potency,[5],inactive
same,outcome,[2],inactive
C[C@@H]1Cc2c(Cl)cc(C(=O)N[C@@H](Cc3ccccc3)C(=O)O)c(O)c2C(=O)O1,Potency,[10],44.7 µM (active)
same,Potency,[11],44.7 µM (active)
same,max response,[12],-0.744% (inactive)
same,max response,[13],9.38% (inactive)
same,outcome,[14],inactive
same,max response,[15],-12% (inactive)
same,outcome,[16],inactive
CC[C@H]1/C=C\C=C/C[C@@H](C)[C@H](O)[C@@](C)(O)C(=O)[C@@H](C)[C@H](O)[C@@H](C)C(=O)[C@@H](C)[C@H](O)[C@@H](C)/C=C\C(=O)O[C@@H]2[C@H](C)[C@H](CC1)O[C@]1(CC[C@H](C)[C@H](C[C@@H](C)O)O1)[C@H]2C,Potency,[5],20.8 µM (active)
Cc1ccc2c(c1)[C@]13CCCC[C@@H]1[C@H](C2)N(C)CC3,Potency,[17],inactive
same,outcome,[18],inactive
same,Potency,[4],inactive
C[C@H]1[C@H]2Cc3ccc(O)cc3[C@]1(C)CCN2CCc1ccccc1,Potency,[17],inactive
same,outcome,[18],inactive
same,Potency,[4],inactive

# Source: PubChem BioAssay (NCATS)
